Compound activity from PubChem BioAssay.
A selection: hits, their analogues and other compounds. The true share with any hit is near 4.5%.
DAX1 inh-1: DAX1 (NR0B1) inhibitors on StAR promoter, primary screen, cell-based, luminescence, SF-1 (NR5A1), full-length DAX-1. HEK293T StAR-luciferase reporter, SF-1/DAX-1 repression relief. inhibition, % at 6.8 µM. hit rate 1.1% among 370,000. AID 652010, 2013;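 active means inhibition above the mean over all tested compounds plus 3 SD, cut at about 3.6% in these data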;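 further: higher inhibition means more luminescence from relief of DAX-1 repression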
GAA850 FXN act: FXN promoter activators, primary screen, cell-based, luciferase luminescence, HEK293 lucGAA850; HEK293 lucGAA850 FXN promoter luciferase reporter, 24 h; percent of 10 µM SAHA response; activation, % at 6 µM; hit rate 0.56% among 360,000;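 active means activation above the average of all compounds screened plus 3 SD, cutoff fixed separately per campaign, cut at about 7.5% in these data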
DAX1 inh-2: DAX1 (NR0B1) inhibitors, primary screen, cell-based, HEK293, Gal4-DAX1, luciferase luminescence; hit rate 0.99% among 340,000; HEK293 Gal4-DAX1 luciferase reporter; inhibition, % at 6.75 µM;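 active means inhibition above the mean over all tested compounds plus 3 SD, cut at about 4.2% in these data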;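 further: inhibition shows as a rise in luminescence from relieved DAX1 repression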
Target sequence (P51843 207-470 limits assumed): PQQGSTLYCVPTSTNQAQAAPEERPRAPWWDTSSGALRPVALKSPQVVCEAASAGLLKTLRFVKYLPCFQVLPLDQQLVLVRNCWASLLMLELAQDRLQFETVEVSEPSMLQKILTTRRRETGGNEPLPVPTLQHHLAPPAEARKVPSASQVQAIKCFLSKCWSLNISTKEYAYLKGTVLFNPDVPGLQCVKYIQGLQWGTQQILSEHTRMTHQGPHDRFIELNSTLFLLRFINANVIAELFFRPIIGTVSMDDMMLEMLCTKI
hcDAF12 agonist: H. contortus DAF-12 nuclear receptor activators, primary screen, cell-based, luminescence, HEK293, lit1-tk-luc reporter. HEK293 hcDAF-12 lit1-tk-luc reporter; 0% DMSO, 100% Δ7-dafachronic acid. activation, % at 6.8 µM. hit rate 1.4% among 370,000. AID 652067, 2013;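 active means activation above the mean of all tested compounds plus 3 SD, cut at about 5.5% in these data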
ssDAF-12 act: S. stercoralis DAF-12 nuclear receptor activators, primary screen, cell-based, luminescence, HEK293, GRIP1 co-expression, lit1-tk-luc. HEK293 ssDAF-12/GRIP1 lit1-tk-luc reporter; % of 3 µM dafachronic acid response. activation, % at 6.8 µM. hit rate 1% among 370,000. AID 652126, 2013. Nuclear hormone receptor DAF-12 (Strongyloides stercoralis);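 active means activation above the mean over all tested compounds plus 3 SD, cut at about 0.9% in these data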
hgDAF12 agonist: H. glycines DAF-12 receptor agonists, primary screen, cell-based, luminescence, HEK293, GAL4 fusion, UAS-luciferase. Nuclear hormone receptor DAF-12 (Heterodera glycines), GAL4 fusion. HEK293 GAL4-hgDAF12 UAS-luciferase reporter, agonist luminescence; normalized to butyrate control. AID 687014, 2013. activation, % at 6.8 µM. hit rate 1.8% among 370,000;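 active means activation above a cutoff set at the mean of all screened compounds plus 3 SD, cut at about 10% in these data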
Numbers stand for hits; i = inactive; nt = no result shown.

SMILES	DAX1 inh-1	GAA850 FXN act	DAX1 inh-2	hcDAF12 agonist	ssDAF-12 act	hgDAF12 agonist
COc1ncccc1-c1nnn(-c2ccccc2)n1	i	i	i	5.7	1.3	11
CCOC(=O)[C@@]12CN(C(=O)OC(C)(C)C)CC=C1N(Cc1ccc(OC)cc1)C(=O)[C@H]2CC(=O)N1CCN(C(=O)C2CC2)CC1	i	nt	nt	i	i	i
c1ccc(CCn2nnc3ccccc32)cc1	i	i	6.3	i	i	i
O=C(CNS(=O)(=O)c1cccc2ccccc12)N1CCN(c2ncccn2)CC1	i	nt	nt	i	i	i
CCCCc1c(-c2ccccc2OC)ncn1Cc1ccc(Br)cc1	i	nt	nt	i	i	i
Cc1ccc(NC(=O)NCC2CCN(Cc3cccc(Cl)c3)CC2)cc1Cl	i	i	i	i	1.7	i
O=C(Nc1ccc2c(c1)OCO2)c1cc(C2CCCCN2S(=O)(=O)Cc2ccccc2)on1 (stereo unspecified)	4.4	i	nt	i	i	10.9
CC(=O)Nc1ccc(S(=O)(=O)C(C#N)c2nc3ccccc3nc2NCCO)cc1 (stereo unspecified)	i	i	i	i	i	i
Cc1ccc(-c2cc(N)n(-c3ccccc3)n2)cc1	i	i	i	i	i	11
CC(=O)c1ccc(NC(=O)CC(C)S(=O)(=O)c2ccc3c(c2)CCN3C(C)=O)cc1 (stereo unspecified)	4.1	i	i	i	i	i
COc1ccc(C2=Nc3ccccc3C2(O)CCN2C(=O)c3ccccc3C2=O)cc1 (stereo unspecified)	i	i	i	i	i	10
c1ccc2c(c1)CCc1c(-c3ccncc3)n[nH]c1-2	i	i	i	i	1.6	i
CCCNC(=O)COC(=O)c1ccccc1OCC(=O)Nc1ccc(Br)cc1	i	i	i	i	i	i
COc1ccc(S(=O)(=O)Nc2c(C(=O)O)[nH]c3ccccc23)cc1	i	i	i	i	i	i
CCOc1cc(N(CC)CC)ccc1/C=C(/C#N)c1nc2ccccc2[nH]1	i	i	6.5	i	i	i
CC(C)CC(=O)Nc1ccc(-c2cn3ccsc3n2)cc1	i	i	i	i	i	10.8
N#Cc1cc(-c2ccccc2)c[nH]c1=O	i	i	5.3	i	i	i
Cc1cc(C)c2nc(C(F)(F)F)c(C#N)c(N)c2c1	i	i	i	i	i	i
O=C(N/N=C/CCc1ccccc1)C1CCCCC1	i	i	i	i	i	i
CCOC(=O)c1cccc(NC(=O)CN(C)S(=O)(=O)c2cc3ccccc3s2)c1	i	nt	nt	i	i	i
CN(C)CCNC(=O)c1ccc2c(=O)n(Cc3ccc(Cl)cc3)c(=S)[nH]c2c1	i	i	i	i	i	i
COc1cccc(NC(=O)CN(C)C(C)C(=O)Nc2ccc(C(C)=O)cc2)c1 (stereo unspecified)	i	i	6.8	i	i	i
O=C1CSc2ccc(C(=O)N3CCCC(C(=O)N4CCOCC4)C3)cc2N1 (stereo unspecified)	i	nt	nt	i	i	i
COc1ccc(S(=O)(=O)Nc2ccc(C)cn2)cc1	i	i	4.6	i	i	i
CC1CCCCN1C(=O)CN1CCC(c2nc3ccc(Cl)cc3[nH]2)CC1 (stereo unspecified)	i	i	4.5	i	i	i
SMILES	DAX1 inh-1	GAA850 FXN act	DAX1 inh-2	hcDAF12 agonist	ssDAF-12 act	hgDAF12 agonist
COC(=O)[C@]12C[C@H](CC(=O)N3CCCC3)C(=O)N(CCc3ccc(OC)c(OC)c3)C1=C[C@H](C1CCCC1)O[C@@H]2C	i	nt	nt	i	i	i
CC(=O)Nc1ccc(O)cc1	i	i	5.8	i	i	i
COc1ccc(-c2nc(Cn3c(SCc4ccc(C)cc4)nc4ccncc43)c(C)o2)cc1OC	i	i	i	i	i	12
O=C(C1CCCN(S(=O)(=O)c2cccs2)C1)N1CCN(Cc2ccccc2)CC1 (stereo unspecified)	i	nt	nt	i	i	i
CCC(=O)Nc1ccc2c(c1)C(=O)N(C)[C@@H]1CC[C@@H](CC(=O)OC)O[C@H]1CO2	i	nt	nt	i	i	i
O=C(CN(C(=O)CSc1nc2ccccc2o1)c1ccccc1)NC1CCCCC1	i	i	i	i	i	i
C[C@H]1COc2cc(N3CCCC3)ccc2S(=O)(=O)N1C	i	nt	nt	i	i	i
O=C(CSc1nnc(-c2ccccn2)n1-c1ccc(Cl)cc1)Nc1ccc2c(c1)OCCO2	i	nt	nt	i	i	i
CCOC(=O)c1c(C)[nH]c(C2=NNC(=Nc3ccccc3OC)SC2)c1C	i	i	i	6.0	i	i
COc1ccc(C(=O)Nc2ccc(S(=O)(=O)Nc3cc(C)nc(C)n3)cc2)cc1OC	i	i	i	i	i	i
O=C(Nc1ccc(NC(=O)C2CCCCC2)nc1)c1ccccn1	i	i	i	i	i	12
CC(=O)c1ccc(N2C(=NC(=O)COc3ccccc3)SC3CS(=O)(=O)CC32)cc1 (stereo unspecified)	i	i	5.5	i	i	i
O=C(Nc1cccc(F)c1)/C(=C\c1ccco1)NC(=O)c1cccs1	i	i	i	i	i	i
CC(Oc1ccccc1)C(=O)N=Nc1c(O)[nH]c2ccc(Br)cc12 (stereo unspecified)	i	i	i	i	2.2	i
O=C(Cc1ccc2c(c1)CCCC2)Nc1ccc2ccccc2c1	i	i	i	5.7	i	i
COc1ccc(Cn2cc(CN3[C@@H](C)COc4cc(Br)ccc4S3(=O)=O)nn2)cc1	i	nt	nt	i	i	i
N/C(=N\OCc1ccccc1)c1nonc1N	i	i	i	i	i	11
COc1cccc(/C=C2\CCC(C3CCCC3)C2=O)c1OC (stereo unspecified)	i	i	i	i	i	13
CCCCCCCCN1C(=O)[C@@H](CC(=O)NCc2ccccc2)C[C@@]2(C(=O)OC)C1=C[C@H](C(C)C)O[C@@H]2C1CC1	i	nt	nt	i	i	i
O=C(CSc1nccc(-c2cccs2)n1)Nc1cccc(Cl)c1Cl	i	i	i	i	1.1	i
COc1ccc2sc(-c3ccccc3OC)c(-c3ccc(SC)cc3)c2c1	3.8	nt	nt	i	i	i
N#CCC[C@H]1CC[C@]2(CCCN(C(=O)c3ccco3)C2)O1	i	nt	nt	i	i	i
O=C(Nc1ccccn1)c1cccc(S(=O)(=O)N2CCCc3ccccc32)c1	i	i	i	i	i	i
CC(NC(=O)c1c(O)c2ccccc2n(C)c1=O)c1ccccc1 (stereo unspecified)	i	i	i	6.0	i	i
CCCn1c(C(C)Nc2nc(-c3cc(Cl)c(N)c(Cl)c3)cs2)nc2cc(Cl)c(N3CCCCC3)cc21 (stereo unspecified)	i	i	i	i	i	i
O=c1oc(-c2ccccc2NS(=O)(=O)c2ccc3ccccc3c2)nc2ccccc12	i	i	i	i	i	i
Cc1ccc(C)c(N(CC(=O)Nc2ccc(-c3nc4ccc(C)cc4s3)cc2)S(C)(=O)=O)c1	i	i	i	i	1.6	i
CC(C)(C)CN1CCN(Cc2cc3ccccc3[nH]2)CC1CCO (stereo unspecified)	i	i	i	6.3	i	i
